Rows were chosen to be rich in hits. Some 15% of all compounds tested hit in one or more screens of this group.
SARS PLP yeast = qHTS of Yeast-based Assay for SARS-CoV PLP | S. cerevisiae expressing SARS-CoV PLpro, growth rescue | Potency, µM (highest dose often 32.9 µM), for the others: at the top dose activity, positive = growth rescue, most hits filed as activators | 0.19% of 330,000 active | AID 485353, 2010; calls by dose curve; note: potency is the fitted concentration of half-maximal effect; 0% is about no effect; nearly all actives have a fitted effect of over 55% in size
Sm TGR block = qHTS Assay for the Inhibitors of Schistosoma Mansoni Peroxiredoxins. Schistosoma mansoni thioredoxin glutathione reductase (TGR), Q962Y6. purified TGR, DTNB reduction, TNB absorbance 405 nm. Potency, µM (series often up to 114 µM), for the others: top-dose activity change, negative = inhibition, hits mostly inhibitors. 3% of 360,000 active. AID 485364, 2010; note: potency is the fitted concentration of half-maximal effect; % is set by controls: 0 for no effect and ±100 for the full control effect; nearly all actives have a fitted effect of over 60% in size
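Kinetic colorimetric format: TGR-catalysed, NADPH-driven DTNB reduction monitored via TNB absorbance. Enzyme dispensed at 20 nM; compound exposure 15 min at room temperature before reaction start.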
Pf growth 96h = Primary qHTS for delayed death inhibitors of the malarial parasite plastid, 96 hour incubation; P. falciparum luciferase reporter growth, 96 h; 6.9% of 320,000 active; Potency, µM (top dose mostly 28.7 µM), for the others: at the top dose activity change, negative = inhibition, most hits filed as inhibitors; note: potency is the fitted concentration of half-maximal effect; % is set by controls: 0 for no effect and ±100 for the full control effect
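Parasite growth measured via integrated firefly luciferase reporter in P. falciparum. Infected erythrocytes at 2% hematocrit, 0.05% parasitemia final were treated 96 hours at 37 C under 5% CO2, and luminescence was read.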
Pf growth 48h = Primary qHTS for delayed death inhibitors of the malarial parasite plastid, 48 hour incubation | P. falciparum luciferase growth in erythrocytes, 48 h | Potency, µM (highest dose often 28.7 µM), inactives show at the top dose activity change, negative = inhibition, usual class: inhibitors | 5.9% of 310,000 active | AID 504832, 2011; note: potency is the fitted concentration of half-maximal effect; % is set by controls: 0 for no effect and ±100 for the full control effect
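First compound was added to culture medium, then infected red cells at 0.1% parasitemia and 2% hematocrit (final). After incubation at 37 C under 5% CO2, luciferase detection reagent was dispensed and light output recorded.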
HCMV inh = qHTS Assay for inhibitors of the human cytomegalovirus (HCMV); 4.5% of 410,000 active; activity change, negative = inhibition, % at 57.5 µM; AID 1259415, 2018; HFF cells, HCMV-luciferase reporter, 72 h; active compounds read low; in the data active = activity change below about -60%; inconclusive = no clear call, values can overlap the other calls; inactive = above about -39%; note: % is set by controls: 0 for no effect and ±100 for the full control effect
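Steps: HFFs plated, 16 h 37C; compounds added; HCMV-luciferase added to MOI 1 PFU/cell; 72 h 37C; OneGlo reagent, 5 min room temperature; luminescence read, normalized to controls.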
HCV inhibitor = qHTS Assay for Inhibitors of Hepatitis C Virus (HCV) | AID 651820, 2012 | Potency, µM (highest dose often 41.8 µM), for the others: top-dose activity change, negative = inhibition, usual class: inhibitors | 3.4% of 340,000 active | Huh7.5.1 HCVcc-Cre infection, luciferase reporter, 44 h; note: potency is the fitted concentration of half-maximal effect; % is set by controls: 0 for no effect and ±100 for the full control effect
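Cells (1,000/well) were plated 4 h before compound, then infected with HCVcc-Cre virus (~0.5 moi). After 44 h further culture, infection was read as luciferase luminescence following a 15 min substrate incubation at room temperature.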
* hit, by the source's call; ? = inconclusive; nt = not tested or not shown; [ ] = another dose, or the depositor's remark. Unless noted, calls come from the whole dose curve; as a rule, active = well fitted curve in the direction sought with a large enough effect; inconclusive = small, poorly fitted or top-dose-only effect, or another doubt; inactive = no such curve, though single readings can be large; an effect the other way counts as inactive or inconclusive.

SMILES	SARS PLP yeast	Sm TGR block	Pf growth 96h	Pf growth 48h	HCMV inh	HCV inhibitor
COc1ccc(-c2oc3ccccc3c2C(=O)OCc2ccc([N+](=O)[O-])cc2)cc1	0.1%	0.3%	33.8%	21.1%	-62.1*	4.7%
COc1ccc(-c2c(-c3ccc(C#N)cc3)oc(=O)c3cc(OC)c(OC)cc23)cc1	-9.2%	nt	nt	nt	-31.2	?
C(=C1c2ccccc2-c2ccccc21)c1ccccn1	nt	nt	nt	nt	0.0	?
COc1ccc2cc3cc(C(=O)N4CCN(c5ccccc5F)CC4)oc3nc2c1	nt	1.2%	nt	nt	-11.0	nt
COc1ccc(OC)c(-c2cc(C(=O)Nc3cccc(Cl)c3C)no2)c1	nt	3.5%	nt	nt	-19.2	nt
COc1ccc(CCNC(=O)c2cc3c(=O)n4ccccc4nc3n(CC3CCCO3)c2=N)cc1 (stereo not drawn)	nt	nt	nt	nt	-28.9	?
CCn1nnc(NC(=S)NC(=O)c2ccc(-c3cccc(Cl)c3)o2)n1	-6.7%	12.6µM*	-9.0%	-5.6%	-4.1	-10.7%
CC1(C)O[C@H]2C[C@@H]3[C@H]4CCC5=CC(=O)C=C[C@]5(C)[C@@]4(F)[C@@H](O)C[C@]3(C)[C@]2(C(=O)CO)O1	nt	nt	9.53µM*	?	nt	nt
Cc1nnsc1SCC(=O)O	3.3%	3.9%	0.0%	43.0%	-98.9*	21.0%
Nc1ccc(C(=O)Nc2ccccc2C(=O)O)cc1	-5.8%	8.1%	-11.2%	nt	21.2	23.8%
Cc1ccc(C2(C)NC(=O)N(CC(=O)NCCC3=CCCCC3)C2=O)cc1 (stereo not drawn)	8.7%	-5.7%	?	nt	-11.1	-27.2%
COc1ccc(N2CC(c3nc(-c4ccccc4C)no3)CC2=O)cc1Cl (stereo not drawn)	nt	5.7%	nt	nt	20.7	nt
Cc1cccc(NC(=S)NN(Cc2ccccc2)c2ccccc2)c1C	-16.7%	-5.0%	4.15µM*	nt	-29.8	-24.7%
COc1cc(C(=O)NCC2(N(C)C)CCCCC2)ccc1OCc1ccccc1	29.7%	-3.5%	9.28µM*	?	-16.6	?
CCc1nc2c(sc3nc(N4CCOCC4)c4c(c32)CC(C)(C)OC4)c(=O)o1	1.2%	-27.0%	-6.5%	-6.7%	nt	nt
CC1(C(=O)O)CCCN(C(=O)c2cccnc2Oc2ccccc2)C1 (stereo not drawn)	nt	nt	nt	nt	-9.8	nt
CCOC(=O)c1c(NC(=O)CSc2nnc(C)s2)sc2c1CCC(C)C2 (stereo not drawn)	-2.0%	1.5%	16.5%	11.7µM*	-12.3	11.2µM*
COc1ccc(CC(C)N2CCN(c3cccc(C(F)(F)F)c3)CC2)cc1OC (stereo not drawn)	3.6%	4.5%	?	nt	?	11.2µM*
CCNS(=O)(=O)c1ccc(CCC(=O)N2CCN(C(=O)OCC)CC2)cc1	-5.6%	-20.9%	?	-7.1%	-11.3	6.5%
CCOc1ccc(C(C)NC(=O)c2ccc3c(c2)NC(=O)C(C)S3)cc1OCC (stereo not drawn)	-2.4%	4.1%	1.85µM*	2.33µM*	-13.2	-0.9%
CC(C)=CCc1cc(-c2oc3cc(O)cc(O)c3c(=O)c2O)ccc1O	nt	nt	nt	nt	2.6	?
CCOC(=O)c1ccc(NS(=O)(=O)c2ccc3c(c2)NC(=O)CCS3)cc1	-5.5%	-3.9%	?	-16.4%	0.0	3.6%
O=C1NCCN(Cc2c(F)cccc2Cl)C1CC(=O)N1CCCO1 (stereo not drawn)	-0.4%	28.2µM*	?	0.0%	-6.5	1.3%
CCOC(=O)c1cnc2ccc(C)cc2c1NCCN1CCOCC1	1.1%	?	13.8%	11.7µM*	37.0	-19.7%
O=C(c1ccc(COc2c(F)c(F)c(F)c(F)c2F)o1)N1CCOCC1	-6.3%	?	13.1µM*	5.0%	-4.1	14.9%
SMILES	SARS PLP yeast	Sm TGR block	Pf growth 96h	Pf growth 48h	HCMV inh	HCV inhibitor
O=C(Cc1ccc(Cl)cc1)Nc1ccc(N2CCN(C(=O)c3ccco3)CC2)c(Cl)c1	-1.1%	0.5%	-9.5%	11.7µM*	-12.2	?
Cc1ccc2ccccc2c1NC(=O)Cn1nnc(-c2cccnc2)n1	0.8%	-0.9%[57.1 µM]	0.657µM*	24.6%	-2.9	14.3%
Cc1ccc(C(=O)N2CCN(c3ccc(NC(=O)c4cccs4)cc3)CC2)cc1	2.2%	0.0%	?	10.4µM*	-7.2	?
Cc1cc(C(=O)NCc2cccs2)c(C)o1	-2.6%	22.4µM*	nt	-9.4%	82.1	14.2%
Cc1ccc(S(=O)(=O)NCCc2nnc3ccc(SCc4ccccc4C)nn23)cc1	nt	-1.8%	nt	nt	18.1	nt
O=C(NCC1CCCO1)c1c(O)nc2sccn2c1=O (stereo not drawn)	-1.6%	0.0%	-4.9%	0.2%	-34.8	6.4%
CC1(C)c2ccccc2N2CC(=O)N[C@@]21/C=C/C=C/c1ccccc1	0.0%	-1.0%	-27.2%	?	-65.6*	-19.5%
O=[N+]([O-])c1ccc(/C=N/Nc2nc(N3CCCCC3)nc(N3CCCCC3)n2)cc1	0.2%	-32.8%	4.2%	?	-38.5	?
Cc1ccc(N2NC3(CCN(C(N)=O)CC3)NC2=O)cc1	-1.1%	39.8µM*	30.6%	17.3%	23.9	4.4%
Cc1ccccc1NC(=O)c1nc(S(C)(=O)=O)ncc1Cl	-18.2%	?	13.1µM*	0.8%	-99.4*	?
FC(F)(F)c1cccc(Cn2c3[n+](c4ccc(C(F)(F)F)cc42)CCCCC3)c1	1.4%	-6.1%	?	4.15µM*	-38.3	22.7%
COc1ccc(C(=O)NNc2ncnc3c2cnn3-c2ccc(C)cc2C)cc1	nt	?	nt	nt	9.8	nt
Cc1nc(NCCN2CCOCC2)c2oc3ccccc3c2n1	2.4%	3.0%	3.4%	19.9%	8.4	-2.6%
COc1ccc(-c2nnc(SCC(=O)N(C)C3CCS(=O)(=O)C3)n2CC(C)C)cc1 (stereo not drawn)	nt	nt	nt	nt	7.1	nt
CCCC(=O)O[C@]1(C(=O)CCl)[C@H](C)C[C@@H]2[C@H]3CCC4=CC(=O)C=C[C@]4(C)[C@@]3(F)C(=O)C[C@@]21C	nt	nt	1.9µM*	?	nt	nt
Cn1nc(C(F)(F)F)c(C(=O)Nc2ccc(F)cc2F)c1Sc1ccc(Cl)cc1	0.6%	9.0%	11.7µM*	?	4.9	-4.8%
Cc1ccc2c(c1)[nH]c1c(N3CCN(Cc4ccccc4)CC3)ncnc12	13.9%	-0.4%	?	0.522µM*	-84.9*	3.16µM*
CC(C)c1ccc(/C=N/Nc2ccc(C(=O)O)cc2)cc1	23.4%	-22.3%	-22.6%	43.2%	-63.5*	9.5%
CCCOC(=O)c1ccc(-c2c(C)noc2-c2ccc(OC)cc2O)o1	-11.9%	4.8%	nt	0.738µM*	10.0	?

Screening data deposited in PubChem BioAssay by National Center for Advancing Translational Sciences (NCATS).
